The text below walks through data of PubChem BioAssay AID1578 (Sanford-Burnham Center for Chemical Genomics, 2009).

Among all 290,000 compounds or so, about 3,000 (1%) were called active. For the sample, actives were picked, then their nearest neighbours and some compounds at random. Unmarked numbers belong to inactive results. Rule as the data show it: active = inhibition mostly above about 36% (no sharp cut-off); inactive = mostly below about 34%.

The nature of this assay: NOD1 signaling inhibitors, primary screen, cell-based, luminescence, uHTS (AID 1578).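 Also: HEK-293T reporter cells stimulated with the NOD1 agonist gamma-tri-DAP.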 The conditions noted are these: NOD1-driven NF-kB luciferase reporter cells, at 4 µM, active compounds read high.
Consider `COc1ccc2c(CC(=O)Nc3ccccc3N3CCOCC3)coc2c1`, for which the inhibition is 16.3%. In the case of `COc1ccc(CN(C)c2nc(-c3cccnc3)nc3ccccc23)cc1OC` it was 36.1%. To `O=C(CC1C(=O)NCCN1Cc1ccc(-c2ccccc2)cc1)NCCCn1ccnc1` (stereo not drawn) belongs -4.4%; to `O=[N+]([O-])c1ccc2ncnc(Nc3ccc4c(c3)OCCO4)c2c1`, 65.2% (active); to `COc1ccc(NC(=S)c2ccncc2)cc1`, -9.9%. In the case of `COc1cc(Br)c(CN2CCCN(C)CC2)cc1OC` it was -24.3%. For the compound `O=C(O)c1cccc(NS(=O)(=O)c2cc(S(=O)(=O)c3ccc(Cl)cc3)ccc2Cl)c1`, the inhibition is 0.3%.

With `O=C(Nc1nc(-c2cccs2)cs1)c1ccc(Cl)s1`, the inhibition is -18.7%. In the case of `CCN(CC(=O)NC(C)(C)C)C(=O)COc1c(Cl)cc(Cl)c2ccc(C)nc12` it was 49.3% (active); in that of `COc1ccc(C2CC(c3cccs3)=NN2S(C)(=O)=O)cc1OC` (stereo not drawn), -25.1%; in that of `O=C(NNC(=O)c1ccccn1)c1cccc([N+](=O)[O-])c1`, -43.1%.

As for `COC(=O)C1C(=O)c2c(C)noc2CC1(C)C` (stereo not drawn), the inhibition is 64.3% (active). As for `O=C(NN=C1CCCC1)c1cc(Br)ccc1O`, the inhibition was -58.6%.

Regarding `CC(NC(=O)C1CCCC1)C1CC2CCC1C2` (stereo not drawn), the inhibition was 96.5% (active).

Consider `O=C(O)/C=C/c1ccc(-n2ccnc2)cc1`, for which the inhibition is 1.1%.

`Cn1c(O)c(C=Nc2ccc(Br)cc2)sc1=O`: the inhibition was 53.6% (active). In the case of `CCOc1ccc(S(=O)(=O)N(C)c2ccc(OCC(=O)NCCc3ccc(OC)cc3)cc2)cc1` it was -14%; in that of `CC(C)C(=O)NC(NC(=S)Nc1ccc(S(N)(=O)=O)cc1)C(Cl)(Cl)Cl` (stereo not drawn), -3.2%; in that of `CCCCOCCCNC1=NCCCCC1`, -5.9%.

Regarding `CCCCNC(=O)[C@H](Cc1c[nH]c2ccccc12)NC(=O)c1ccccc1Cl`, the inhibition was -18.4%. In the case of `COc1ccc(NC(=S)NC(NC(=O)CCl)C(Cl)(Cl)Cl)c([N+](=O)[O-])c1` (stereo not drawn) it was 76.4% (active); in that of `O=C(c1ccc(Cl)c(S(=O)(=O)N2CCCC2)c1)N1CCN(c2ccc(F)cc2)CC1`, 0.4%. To `CC1=NN(C(=O)c2ccc(Cn3nc(C)c([N+](=O)[O-])c3C)o2)C(O)(C(F)(F)F)C1` (stereo not drawn) belongs -21.3%.

Consider `CCc1cc(=O)oc2cc(C)cc(OCC(C)=O)c12`, for which the inhibition was -8.5%. In the case of `CC1CCc2nc(NC(=O)CCSc3ccccc3)sc2C1` (stereo not drawn) it was -19.7%. `Cc1ccc2c(Cl)cc(Cl)c(OCC(=O)N(C(C)C)C(C)C)c2n1`: the inhibition was -3.8%. In the case of `CC(=O)/C(C(=N)N1CCN(c2cccc(Cl)c2)CC1)=C(\C)O` it was 24.8%; in that of `CC(=O)c1ccccc1NC(=O)COC(=O)/C(=C/c1ccccc1)n1nnnc1C`, -8%. Regarding `NC(=O)C(C(=O)/C=C/c1ccc(Cl)cc1)=C1SCCS1`, the inhibition was 60.5% (active).

Consider `O=C(CCl)Nc1cccc(S(=O)(=O)NC2=NCCC2)c1`, for which the inhibition is 64.9% (active). In the case of `CCOc1ccc(-c2nc(N)ncc2-c2ccc(OC)cc2)c(O)c1` it was 7.2%. Turning to `Cc1cnnn1-c1ccc(C(=O)CCl)cc1`, the inhibition was 19.4%. In the case of `C[C@@H](CN=[N+]=[N-])CN1CC[C@H](C(C)(C)C)CCC1=O` it was -15.8%; in that of `Cc1ccc(-c2nnn(CC(=O)N(CCN3CCOCC3)C(C(=O)NC(C)(C)C)c3ccc(C)o3)n2)cc1` (stereo not drawn), -14.8%; in that of `CCS(=O)(=O)c1ccc(N=Nc2ccc(O)c3ncccc23)c(OC)c1`, -30%.

For `CC(C)[C@@H]1COC(c2cccc(C3=N[C@H](C(C)C)CO3)c2)=N1`, the inhibition was -29%. In the case of `O=C(Cn1ncc2c([nH]c3ccccc32)c1=O)Nc1cccnc1` it was 55.7% (active); in that of `Fc1ccccc1NC(=S)NCCc1ccccc1`, 11.7%; in that of `CC(C)CN=C(NS(=O)(=O)c1ccccc1)C(Cl)(Cl)Cl`, 34.3%. Consider `C=CCOc1ccccc1CN(C(=O)CCl)c1ccc2c(c1)OCO2`, for which the inhibition is 64.3% (active).

Take `CC(C)CNC(=O)COC(=O)c1cc(Cl)cc(Cl)c1N`: the inhibition is -25.7%. With `CCn1c(SCC(=O)Nc2nc(-c3ccccc3)cs2)nnc1-c1ccccc1O`, the inhibition is 12.7%. Consider `O=S(=O)(Cc1ncc(C(F)(F)F)cc1Cl)c1ccccc1`, for which the inhibition is 18%. In the case of `NC(=O)Nc1ccc(Cl)cc1` it was 0.2%; in that of `O=C(CSc1nnc(Cn2nnc3ccccc32)o1)N(Cc1ccc(Cl)cc1)c1ccccc1`, 48.7% (active); in that of `CN1CCC(N(C)S(=O)(=O)c2ccc(NC(=O)COc3ccc(F)cc3Cl)cc2)CC1`, -16.5%. To `COc1cc(/C=N/Nc2ccccn2)ccc1O` belongs 7.2%. To `Cc1ccnc(Cc2ccccc2)n1` belongs -4.5%; to `COc1ccc(CNC(=O)c2cc3cccc(OC)c3oc2=N)cc1`, 4.1%; to `CCN1CCN(c2nc3c(c(=O)n(C)c(=O)n3C)n2Cc2cccc3ccccc23)CC1`, -7.8%.

For `CCC1CCCCN1S(=O)(=O)c1ccc(S(=O)(=O)N(Cc2cccs2)C2CC2)cc1` (stereo not drawn), the inhibition is 7.6%. To `CC(=O)C1=C(O)C(=O)N(Cc2ccccc2)C1c1ccco1` (stereo not drawn) belongs -9.8%. To `Cc1ccc(S(=O)(=O)Nc2ccc3nc(C)sc3c2)cc1` belongs 32.2%. For the compound `O=[N+]([O-])c1ccc(N2CCN(C(=S)NCc3ccc(Cl)cc3)CC2)cc1`, the inhibition is 89% (active). To `COc1cccc(C(=O)Nc2nnc(S(=O)(=O)N(C)Cc3ccc(F)cc3)s2)c1` belongs 16.8%. In the case of `O=C1N(c2ccccc2)C[C@@H]2C[C@@H](c3cccs3)N3CCC[C@@]123` it was -35.1%. Consider `CN(Cc1cccs1)c1ncnc2sccc12`, for which the inhibition is 46.8% (active). To `Cc1cc(C)c2[nH]c(O)c(N=NC(=S)NCC3CCCO3)c2c1` (stereo not drawn) belongs -5.7%; to `C=CCOc1c(CNc2ccc(C(=O)O)cc2)cccc1OC`, -2.4%. For `Nc1ccc(Br)cc1C(NCC(=O)O)c1ccccc1` (stereo not drawn), the inhibition was -19%. In the case of `CCOC(=O)c1c(COc2ccccc2)oc2ccc(O)cc12` it was 0%; in that of `CN(C)CCNC(=O)/C(=C/c1ccc(-c2cccc([N+](=O)[O-])c2)o1)NC(=O)c1ccccc1`, 4.2%.

Take `Cc1csc(NC(=O)c2cc3c(s2)CCCC3)n1`: the inhibition was -106%. In the case of `COC(=O)c1c(NC(=O)C2CCC2)sc(C(=O)N(C)C)c1C` it was -8.7%; in that of `CC(CN1CCOCC1)OC(=O)c1ccccc1` (stereo not drawn), -4.8%. To `COc1ccc2c(c1)c1nc3n(c(=O)c1n2CC(=O)Nc1cc(C)[nH]n1)CCS3` belongs 63.4% (active); to `CCN(CC)c1nc(N)nc(N(c2ccccc2)c2ccccc2)n1`, 13.6%. In the case of `O=C(CSc1nnc(CNC(=O)c2c(F)cccc2F)o1)NCc1ccccc1` it was -29.1%; in that of `CCOc1ccc(NC(=S)Nc2ccc(F)cc2)cc1`, 2.3%; in that of `COc1ccc(/C=C/C(=O)c2ccc(Cl)s2)cc1O`, -46%. Regarding `O=C(O)c1ccc2cc[nH]c2c1`, the inhibition is 7%. In the case of `O=S(=O)(CC(CN1CCCCC1)N1CCCCC1)c1ccc2ccccc2c1` (stereo not drawn) it was -6.3%; in that of `CC(C)CNC(=S)N1CCC(C(=O)c2ccc(F)cc2)CC1`, 61.7% (active); in that of `C(=N\n1cnnc1)/C1CCCCC1`, -17.3%. In the case of `COc1cc(C(=O)N2CCCCCCC2)ccc1OC1CCN(C(C)=O)CC1` it was -27.7%; in that of `Cc1cc(CNC(=O)c2cccc([N+](=O)[O-])c2)c2ccccc2n1`, 47.9% (active); in that of `CCCCCCCC(O)CC(CC1CCCCC1)C(=O)NN` (stereo not drawn), -15%. As to `Cc1ccc(C(=O)n2c(N)nc3ccccc32)cc1`, the inhibition is 41.2% (active).

On to `O=[N+]([O-])c1ccc(N2CCN(Cc3cccc([N+](=O)[O-])c3)CC2)cc1`, for which the inhibition is 11.9%.

Regarding `CCCOC(=O)c1cc(=O)[nH]c2ccccc12`, the inhibition is -5.2%. As to `O=C(NCCN1C(=O)S/C(=C\c2ccc(F)cc2)C1=O)c1cccc(S(=O)(=O)N2CCOCC2)c1`, the inhibition is 21.8%. Turning to `Cc1cc(Br)ccc1NC(=S)N1CCOCC1`, the inhibition was -0.1%. Turning to `Cc1ccc(NC(=O)CSc2nnc(/N=C/N(C)C)s2)cc1`, the inhibition is -37.6%.

As for `CCOC(=O)c1c(C)[nH]c(C)c1C(=O)CSc1nc2ccccc2c(=O)n1-c1ccc(C)cc1`, the inhibition was -25.1%. As to `CCOc1ccc(/C=N/NC(=O)C(=O)N2CCCCCC2)c2ccccc12`, the inhibition was 12%.

`COc1cc(OC)cc(-c2nnc(SCC(=O)N(Cc3ccccc3)C(C)(C)C)o2)c1`: the inhibition is 14.6%. In the case of `COc1ccc(OC)c(Nc2nc(NCc3ccco3)nc(N)c2[N+](=O)[O-])c1` it was -6.4%. For the compound `CCOC(=O)c1ccc(N2C(=O)C(C)=C(C)C2=O)cc1`, the inhibition was -37.3%.

In the case of `O=C1c2cccnc2C(=O)N1c1cccc(-c2nc3ccccc3o2)c1`, the inhibition was -23.4%.

For `COc1ccc(CCNC(=O)c2nnn(CC(=O)Nc3ccc(C)cc3C)c2N)cc1OC`, the inhibition is -14.4%.

As to `CCN(CC)S(=O)(=O)c1cccc(C(=O)N/N=C/c2ccc(N3CCOCC3)cc2)c1`, the inhibition was -29.1%. In the case of `O=C(c1ccc(N2CCN(S(=O)(=O)c3ccccc3)CC2)c([N+](=O)[O-])c1)N1CCOCC1` it was -3.7%. Consider `CCc1nc(Nc2ccc(OC)c(OC)c2)c2nnn(Cc3ccccc3Cl)c2n1`, for which the inhibition was 58.7% (active).
